Drawing on PMC8384837, “Expanding the binding specificity for RNA recognition by a PUF domain”, this text covers binding signal for twelve sequences.

Assay in all cases: yeast three-hybrid, YBZ-1, SC-Leu-His + 0.5 mM 3-AT, 4 days
What all share (conditions): tags: N-Gal4 AD-HA kept; label: inside an RPR1-promoter hybrid RNA with tandem MS2 sites; ssRNA

Assay [1] concerns the target PUM1 PUF domain R3-WWG (Homo sapiens, UniProt Q14671 828-1176, C935W;R936W;Q939G). In outline: (§1)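 Each repeat of the Pumilio-1 PUF domain was randomized at its three base-contacting residues, and these libraries were co-expressed from a centromeric plasmid with matching RNA elements in strain YBZ-1. After four days on SC-Leu (input) or SC-Leu-His + 0.5 mM 3-AT (selection), the repeat regions were PCR-amplified and Illumina-sequenced. The interaction score compares variant frequency between input and selection as a log change, computed in log2 with a pseudocount of 1 for absent variants.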

Assay [2] has as its target PUM1 PUF domain R1-MVR (Homo sapiens, UniProt Q14671 828-1176, S863M;R864V;Q867R). In outline:
as §1

Assay [3] concerns the target PUM1 PUF domain R1-ARR (Homo sapiens, UniProt Q14671 828-1176, S863A;Q867R). In outline: as §1
The target in assay [4] is PUM1 PUF domain R5-RAC (Homo sapiens, UniProt Q14671 828-1176, C1007R;R1008A;Q1011C). In outline:
as §1

In assay [5] the target is PUM1 PUF domain R5-HRL (Homo sapiens, UniProt Q14671 828-1176, C1007H;Q1011L). In short, it runs like this:
as §1

For assay [6], the target named is PUM1 PUF domain R5-KGS (Homo sapiens, UniProt Q14671 828-1176, C1007K;R1008G;Q1011S). In outline: as §1
Assay [7] addresses PUM1 PUF domain R4-DYR (Homo sapiens, UniProt Q14671 828-1176, N971D;H972Y;Q975R). In short, it runs like this: as §1
Assay [8] deals with PUM1 PUF domain R4-GWW (Homo sapiens, UniProt Q14671 828-1176, N971G;H972W;Q975W). In short, it runs like this:
as §1

In assay [9] the target is PUM1 PUF domain R4-CYP (Homo sapiens, UniProt Q14671 828-1176, N971C;H972Y;Q975P). In outline: as §1
For assay [10], the target named is PUM1 PUF domain R4-SNR (Homo sapiens, UniProt Q14671 828-1176, N971S;H972N;Q975R). In short, it runs like this: as §1
The target of assay [11] is PUM1 PUF domain R5-SPC (Homo sapiens, UniProt Q14671 828-1176, C1007S;R1008P;Q1011C). In outline:
as §1

For assay [12], the target named is PUM1 PUF domain R5-MHA (Homo sapiens, UniProt Q14671 828-1176, C1007M;R1008H;Q1011A). In outline:
as §1

Assay [13] has as its target PUM1 PUF domain R5-QCS (Homo sapiens, UniProt Q14671 828-1176, C1007Q;R1008C;Q1011S). In short, it runs like this: as §1
For assay [14], the target named is PUM1 PUF domain R5-SIS (Homo sapiens, UniProt Q14671 828-1176, C1007S;R1008I;Q1011S). In outline: as §1
In assay [15] the target is T1, PUM1 PUF domain R6-IWR (Homo sapiens, UniProt Q14671 828-1176, N1043I;Y1044W;Q1047R).
T1 sequence: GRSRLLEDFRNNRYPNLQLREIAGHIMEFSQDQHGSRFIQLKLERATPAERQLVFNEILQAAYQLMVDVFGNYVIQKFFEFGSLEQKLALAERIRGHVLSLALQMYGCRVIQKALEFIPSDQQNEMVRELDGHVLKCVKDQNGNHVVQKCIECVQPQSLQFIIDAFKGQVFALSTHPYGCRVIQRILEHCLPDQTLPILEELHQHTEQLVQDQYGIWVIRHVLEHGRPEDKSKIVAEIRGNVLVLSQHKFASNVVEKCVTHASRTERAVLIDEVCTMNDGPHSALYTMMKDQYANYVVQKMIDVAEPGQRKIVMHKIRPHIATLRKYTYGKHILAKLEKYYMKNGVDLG
In outline: as §1

Assay [16] deals with PUM1 PUF domain R4-RNY (Homo sapiens, UniProt Q14671 828-1176, N971R;H972N;Q975Y). In short, it runs like this: as §1
Assay [17] addresses PUM1 PUF domain R4-SWP (Homo sapiens, UniProt Q14671 828-1176, N971S;H972W;Q975P). In short, it runs like this:
as §1

Assay [18] addresses PUM1 PUF domain R3-RCN (Homo sapiens, UniProt Q14671 828-1176, C935R;R936C;Q939N). In short, it runs like this: as §1
Assay [19] has as its target PUM1 PUF domain R4-NWP (Homo sapiens, UniProt Q14671 828-1176, H972W;Q975P). In short, it runs like this: as §1
The target in assay [20] is PUM1 PUF domain R4-EYI (Homo sapiens, UniProt Q14671 828-1176, N971E;H972Y;Q975I). In outline:
as §1

As for “GGCUAGAACUAGUGGAUCCCCCGGCGCCCGGCGGCUCGAGCCCGGGUAAGUGUAAGUAGUCUGCAUGCCGCCGGGCGCCAUGCCUGCAGGUCGACUCUAGAAAACAUG”, the binding signal in assay [1] was 4.28 log2 enrichment (interaction score).
Take “GGCUAGAACUAGUGGAUCCCCCGGCGCCCGGCGGCUCGAGCCCGGGUAAGUGUAAAUCGUCUGCAUGCCGCCGGGCGCCAUGCCUGCAGGUCGACUCUAGAAAACAUG”: the binding signal is 2.85 log2 enrichment (interaction score) in [2] and 2.95 log2 enrichment (interaction score) in assay [3].
With “GGCUAGAACUAGUGGAUCCCCCGGCGCCCGGCGGCUCGAGCCCGGGUAAGUGUCAAUAGUCUGCAUGCCGCCGGGCGCCAUGCCUGCAGGUCGACUCUAGAAAACAUG”, the binding signal in assay [4] is 3.54 log2 enrichment (interaction score); in [5], 2.78 log2 enrichment (interaction score); in [6], 4.66 log2 enrichment (interaction score).
Regarding “GGCUAGAACUAGUGGAUCCCCCGGCGCCCGGCGGCUCGAGCCCGGGUAAGUGUACAUAGUCUGCAUGCCGCCGGGCGCCAUGCCUGCAGGUCGACUCUAGAAAACAUG”, the binding signal in assay [7] was 6.53 log2 enrichment (interaction score); in assay [8], 0.85 log2 enrichment (interaction score); in [9] it was 6.17 log2 enrichment (interaction score); in assay [10], 2.06 log2 enrichment (interaction score).
As for “GGCUAGAACUAGUGGAUCCCCCGGCGCCCGGCGGCUCGAGCCCGGGUAAGUGUUAAUAGUCUGCAUGCCGCCGGGCGCCAUGCCUGCAGGUCGACUCUAGAAAACAUG”, the binding signal in [5] is 4.98 log2 enrichment (interaction score); in assay [11], 2.48 log2 enrichment (interaction score); in assay [12] it was 4.69 log2 enrichment (interaction score); in assay [13] it was 0.61 log2 enrichment (interaction score).
With “GGCUAGAACUAGUGGAUCCCCCGGCGCCCGGCGGCUCGAGCCCGGGUAAGUGUGAAUAGUCUGCAUGCCGCCGGGCGCCAUGCCUGCAGGUCGACUCUAGAAAACAUG”, the binding signal was 3.76 log2 enrichment (interaction score) in [14] and 3.56 log2 enrichment (interaction score) in assay [13].
“GGCUAGAACUAGUGGAUCCCCCGGCGCCCGGCGGCUCGAGCCCGGGUAAGUGUAAAUAGUCUGCAUGCCGCCGGGCGCCAUGCCUGCAGGUCGACUCUAGAAAACAUG”: the binding signal in assay [15] was 6.32 log2 enrichment (interaction score); in assay [4], 0.59 log2 enrichment (interaction score); in assay [7] it was 1.4 log2 enrichment (interaction score); in [8], 3.18 log2 enrichment (interaction score); in assay [9], 5.36 log2 enrichment (interaction score); in assay [16], 3.7 log2 enrichment (interaction score). The binding signal in assay [17] is 5.57 log2 enrichment (interaction score).
“GGCUAGAACUAGUGGAUCCCCCGGCGCCCGGCGGCUCGAGCCCGGGUAAGUGUAAAUUGUCUGCAUGCCGCCGGGCGCCAUGCCUGCAGGUCGACUCUAGAAAACAUG”: the binding signal was 1.71 log2 enrichment (interaction score) in assay [2] and 1.97 log2 enrichment (interaction score) in [3].
On to “GGCUAGAACUAGUGGAUCCCCCGGCGCCCGGCGGCUCGAGCCCGGGUAAGUGUAAUUAGUCUGCAUGCCGCCGGGCGCCAUGCCUGCAGGUCGACUCUAGAAAACAUG”, for which the binding signal in assay [1] is 4.2 log2 enrichment (interaction score); in assay [18] it was 2.71 log2 enrichment (interaction score).
On to “GGCUAGAACUAGUGGAUCCCCCGGCGCCCGGCGGCUCGAGCCCGGGUAAGUGUAAAUGGUCUGCAUGCCGCCGGGCGCCAUGCCUGCAGGUCGACUCUAGAAAACAUG”, for which the binding signal in assay [3] is 0.69 log2 enrichment (interaction score).
For “GGCUAGAACUAGUGGAUCCCCCGGCGCCCGGCGGCUCGAGCCCGGGUAAGUGUAUAUAGUCUGCAUGCCGCCGGGCGCCAUGCCUGCAGGUCGACUCUAGAAAACAUG”, the binding signal is 2.37 log2 enrichment (interaction score) in [19]; 6.18 log2 enrichment (interaction score) in assay [7]; 3.01 log2 enrichment (interaction score) in assay [20]; 2.9 log2 enrichment (interaction score) in assay [10]; 5.26 log2 enrichment (interaction score) in assay [17].
Consider “GGCUAGAACUAGUGGAUCCCCCGGCGCCCGGCGGCUCGAGCCCGGGUAAGUGAAAAUAGUCUGCAUGCCGCCGGGCGCCAUGCCUGCAGGUCGACUCUAGAAAACAUG”, for which the binding signal in assay [15] is 1.61 log2 enrichment (interaction score).
